Source: PubChem BioAssay
Results filed as inconclusive are left out. The source made the active and inactive calls.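 The calls were made as follows, unless noted: active = aptamer binding inhibition above 30%, about 3 SD of noise from non-fluorescent compounds; inactive = inhibition at or below 30%.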

Columns and labels:
[1] = rapamycin-like changes in RPL19A-GFP expression – cell-based, S. cerevisiae, multiplex flow cytometry, primary screen (AID 1862; in the data active = percent of DMSO control GFP below about 86%;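 also: lower values mimic rapamycin by blocking the RPL19A rise seen in DMSO cells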); conditions: S. cerevisiae RPL19A-GFP strain, flow cytometry fluorescence, 3 h; at 10 µM; stronger effect = lower value
[2] = TOR pathway GLN3 branch reporter MEP2-GFP changes – S. cerevisiae, multiplex flow cytometry, primary screen (AID 1867;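 active = GFP response, as percent of the DMSO control, above the screen-wide mean plus 3 SD, about 139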;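 also: median GFP channel fluorescence of barcode-gated MEP2-GFP cells measured by flow cytometry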); conditions: S. cerevisiae MEP2-GFP strain, 3 h, at 10 µM, stronger effect = higher value, 100% means same as DMSO wells
[3] = TOR pathway RTG branch CIT2 reporter changes – S. cerevisiae, GFP fusion, multiplex flow cytometry, primary screen (AID 1870;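 active = percent response above a set limit, the screen-wide mean plus 3 SD, cut at about 130% in these data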;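 also: barcoded CIT2-GFP strain pooled with four other GFP strains with rapamycin as positive control; median GFP fluorescence per well over plate mean of DMSO wells so 100% = DMSO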); conditions: S. cerevisiae CIT2-GFP expression, 3 h, at 10 µM, stronger effect = higher value
[4] = TOR pathway LAP4-GFP level changes – S. cerevisiae, multiplex flow cytometry, primary screen (AID 1873;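 active = GFP signal, as percent of the solvent control, above the screen mean plus 3 SD, about 149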); conditions: S. cerevisiae LAP4-GFP expression, 3 h, at 10 µM, stronger effect = higher value
[5] = yeast AGP1-GFP level changes, GLN3 branch – cell-based, multiplex flow cytometry, S. cerevisiae, primary screen (AID 1887;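 active = GFP signal above the screen-wide mean plus 3 SD, that is over about 124.5% of the solvent control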;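 also: AGP1-GFP fusion strain of S. cerevisiae within a five-strain barcoded multiplex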); conditions: 3 h, at 10 µM, stronger effect = higher value
[6] = reduced mouse 2C T cell binding to pMHC/ICAM-1 vesicles – MLPCN validation set, flow cytometry, LFA-1/ICAM-1 modulator project, pilot screen (AID 2523;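 active = response below a set limit, under 55% cells CD8-positive and vesicle-bound, and CD8 cells' 90th-percentile brightness under 279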;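 as to vesicle binding response: mean PE anti-B7-1 fluorescence of CD8+ cells relative to row control; 100% = QL9-loaded vesicles with DMSO vehicle in the same plate row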); conditions: 2C mouse CD8+ T cells, at 7 µM, stronger effect = lower value; double positive events: measured here: CD8+/vesicle+ event percentage
[7] = biological target: Integrin beta-1 (Homo sapiens) + Integrin alpha-4 (Homo sapiens) (UniProt P13612+P05556); test: alpha4beta1 integrin LIBS antibody binding reduction – U937 cells, HUTS-21 mAb, flow cytometry, validation set, VLA-4 allosteric modulator project, pilot screen (AID 2674;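 active = inhibition above 50%, about 3 SD of the validation set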;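 also: antibody binding induced by the VLA-4 ligand LDV present at three times its Kd; 0% = LDV ligand with antibody and no compound and 100% = antibody without LDV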); conditions: HUTS-21 LIBS mAb binding, at 6.7 µM, stronger effect = higher value, binding induced by LDV ligand
Sequence of Integrin beta-1 (Homo sapiens) + Integrin alpha-4 (Homo sapiens) (P05556 whole entry, looked up): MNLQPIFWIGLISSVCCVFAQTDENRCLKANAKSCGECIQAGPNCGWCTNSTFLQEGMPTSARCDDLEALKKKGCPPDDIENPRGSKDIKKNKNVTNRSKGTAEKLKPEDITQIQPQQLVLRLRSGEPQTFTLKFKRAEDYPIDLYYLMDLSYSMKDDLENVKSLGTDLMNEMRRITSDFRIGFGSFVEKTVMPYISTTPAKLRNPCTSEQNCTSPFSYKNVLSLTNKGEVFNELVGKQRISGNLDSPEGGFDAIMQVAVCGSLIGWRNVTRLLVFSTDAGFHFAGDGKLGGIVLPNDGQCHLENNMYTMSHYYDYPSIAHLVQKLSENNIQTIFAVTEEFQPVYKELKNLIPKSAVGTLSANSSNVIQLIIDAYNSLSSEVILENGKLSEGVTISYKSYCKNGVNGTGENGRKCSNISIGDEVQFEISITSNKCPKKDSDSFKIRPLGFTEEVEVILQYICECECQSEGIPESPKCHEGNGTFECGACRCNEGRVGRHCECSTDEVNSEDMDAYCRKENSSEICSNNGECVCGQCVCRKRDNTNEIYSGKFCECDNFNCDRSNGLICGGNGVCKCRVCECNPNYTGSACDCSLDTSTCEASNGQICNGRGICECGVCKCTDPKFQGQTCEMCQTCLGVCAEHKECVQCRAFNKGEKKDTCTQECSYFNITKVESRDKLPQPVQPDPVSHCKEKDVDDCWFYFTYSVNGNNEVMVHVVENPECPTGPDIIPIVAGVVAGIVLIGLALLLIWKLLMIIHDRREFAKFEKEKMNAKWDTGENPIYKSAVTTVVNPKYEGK
Sequence of Integrin beta-1 (Homo sapiens) + Integrin alpha-4 (Homo sapiens) (P13612 whole entry, looked up): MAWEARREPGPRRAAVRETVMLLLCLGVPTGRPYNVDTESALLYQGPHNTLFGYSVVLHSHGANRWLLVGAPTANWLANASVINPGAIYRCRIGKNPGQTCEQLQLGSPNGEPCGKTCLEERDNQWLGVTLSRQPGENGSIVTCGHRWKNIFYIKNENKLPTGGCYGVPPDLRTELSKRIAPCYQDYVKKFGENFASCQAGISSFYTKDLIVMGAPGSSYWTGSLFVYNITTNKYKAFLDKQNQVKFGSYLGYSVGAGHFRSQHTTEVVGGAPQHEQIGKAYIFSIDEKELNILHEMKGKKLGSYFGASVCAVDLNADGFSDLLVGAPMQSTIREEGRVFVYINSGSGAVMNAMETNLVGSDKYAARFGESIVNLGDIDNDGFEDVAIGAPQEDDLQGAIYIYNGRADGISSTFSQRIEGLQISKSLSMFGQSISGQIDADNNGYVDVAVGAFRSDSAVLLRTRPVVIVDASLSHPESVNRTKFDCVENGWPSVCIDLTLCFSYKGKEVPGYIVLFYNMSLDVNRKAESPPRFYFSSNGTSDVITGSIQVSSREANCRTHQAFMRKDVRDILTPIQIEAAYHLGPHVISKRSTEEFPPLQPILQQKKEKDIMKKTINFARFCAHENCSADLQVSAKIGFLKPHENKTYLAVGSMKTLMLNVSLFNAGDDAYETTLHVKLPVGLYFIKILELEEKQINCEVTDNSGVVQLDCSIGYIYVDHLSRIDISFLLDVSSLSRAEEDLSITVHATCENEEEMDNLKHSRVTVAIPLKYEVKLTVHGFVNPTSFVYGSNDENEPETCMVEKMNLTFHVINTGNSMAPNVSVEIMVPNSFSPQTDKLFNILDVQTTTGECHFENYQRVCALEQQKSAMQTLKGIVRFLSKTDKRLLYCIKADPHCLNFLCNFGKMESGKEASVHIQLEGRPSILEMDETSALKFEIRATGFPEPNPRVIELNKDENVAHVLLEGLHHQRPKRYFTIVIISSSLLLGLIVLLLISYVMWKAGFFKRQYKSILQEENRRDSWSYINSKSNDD

[8] = calorie-restriction mimetic ROS inhibitors, yeast – validation compound set, pilot screen (AID 2706;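 active = superoxide response below 65% of plate, a cut near 3 SD across the whole screen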;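 also: yeast exposed to compound for one week at 30 degrees C before staining; 100% = mean of all compound wells on the same plate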); conditions: S. cerevisiae aging, superoxide DHE fluorescence; at 10 µM, stronger effect = lower value
[9] = biological target: Beta-adrenergic receptor kinase 1 (Homo sapiens) (UniProt P25098); test: GRK2 binders displacing RNA aptamer, biochemical, validation, human GRK2, bead flow cytometry (AID 488806); conditions: bead-bound GRK2, FAM-aptamer displacement, at 10 µM, stronger effect = higher value
Sequence of Beta-adrenergic receptor kinase 1 (Homo sapiens) (P25098 whole entry, looked up): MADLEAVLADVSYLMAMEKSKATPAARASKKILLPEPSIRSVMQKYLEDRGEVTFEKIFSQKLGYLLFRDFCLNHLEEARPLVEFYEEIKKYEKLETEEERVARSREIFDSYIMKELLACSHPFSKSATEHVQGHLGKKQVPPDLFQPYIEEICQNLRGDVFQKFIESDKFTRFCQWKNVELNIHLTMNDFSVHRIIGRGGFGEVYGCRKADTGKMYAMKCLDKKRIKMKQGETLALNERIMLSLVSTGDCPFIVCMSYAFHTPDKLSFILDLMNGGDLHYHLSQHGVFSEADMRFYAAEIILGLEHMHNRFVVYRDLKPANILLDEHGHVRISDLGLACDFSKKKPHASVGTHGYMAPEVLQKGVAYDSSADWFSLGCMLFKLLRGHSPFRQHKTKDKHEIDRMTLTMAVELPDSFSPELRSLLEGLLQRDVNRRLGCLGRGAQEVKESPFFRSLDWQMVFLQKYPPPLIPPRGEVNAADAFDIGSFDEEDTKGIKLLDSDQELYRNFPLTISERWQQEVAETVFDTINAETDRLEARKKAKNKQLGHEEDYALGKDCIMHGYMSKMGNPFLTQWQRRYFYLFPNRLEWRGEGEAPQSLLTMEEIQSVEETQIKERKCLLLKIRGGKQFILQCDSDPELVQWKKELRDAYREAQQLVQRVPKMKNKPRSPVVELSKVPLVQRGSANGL

[10] = biological target: AP-2 complex subunit beta (Homo sapiens) (UniProt P63010); test: beta-arrestin/AP2 interaction blockers – biochemical, validation set, GST-AP2 beads, flow cytometry, pilot screen (AID 504541;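 active = inhibition above 54%, about 3 SD of non-fluorescent compounds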;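 also: AP2 carries R879A mutation and is captured from E. coli lysate; bead-bound FITC arrestin peptide fluorescence measuring arrestin peptide binding to AP2; 0% = DMSO wells and 100% = excess unlabeled arrestin peptide control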); conditions: FITC arrestin peptide, at 10 µM, stronger effect = higher value, AP2 beta2 appendage fragment, R879A mutant
Sequence of AP-2 complex subunit beta (Homo sapiens) (P63010 whole entry, looked up, the tested form may be a part, one chain of several): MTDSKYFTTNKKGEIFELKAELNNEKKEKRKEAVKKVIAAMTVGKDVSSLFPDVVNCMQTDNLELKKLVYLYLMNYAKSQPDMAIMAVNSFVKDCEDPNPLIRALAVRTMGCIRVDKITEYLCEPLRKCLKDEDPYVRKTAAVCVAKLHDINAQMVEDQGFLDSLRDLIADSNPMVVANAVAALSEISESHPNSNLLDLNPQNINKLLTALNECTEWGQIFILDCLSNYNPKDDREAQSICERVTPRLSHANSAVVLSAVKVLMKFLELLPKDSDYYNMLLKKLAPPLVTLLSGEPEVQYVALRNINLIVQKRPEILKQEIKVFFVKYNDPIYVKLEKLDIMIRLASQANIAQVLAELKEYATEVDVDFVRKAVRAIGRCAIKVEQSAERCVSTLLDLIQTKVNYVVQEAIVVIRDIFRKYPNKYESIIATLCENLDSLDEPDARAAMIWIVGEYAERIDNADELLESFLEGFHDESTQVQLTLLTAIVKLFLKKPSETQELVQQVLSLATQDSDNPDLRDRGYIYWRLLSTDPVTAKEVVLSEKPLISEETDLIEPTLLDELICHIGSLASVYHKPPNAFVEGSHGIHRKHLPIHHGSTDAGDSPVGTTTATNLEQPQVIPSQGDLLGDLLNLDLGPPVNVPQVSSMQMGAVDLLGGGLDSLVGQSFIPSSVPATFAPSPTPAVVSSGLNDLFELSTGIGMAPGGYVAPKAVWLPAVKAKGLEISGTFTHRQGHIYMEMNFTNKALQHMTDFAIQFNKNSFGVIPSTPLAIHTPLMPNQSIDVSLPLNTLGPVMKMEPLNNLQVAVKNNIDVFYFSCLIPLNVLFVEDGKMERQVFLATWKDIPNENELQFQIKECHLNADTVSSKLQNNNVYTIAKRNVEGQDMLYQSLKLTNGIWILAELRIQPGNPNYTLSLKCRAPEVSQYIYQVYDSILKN

[11] = cytosolic pH regulators acting via V-ATPase – S. cerevisiae, pHLuorin, HTS validation (AID 504600; in the data active = response above about 15%;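 also: plate controls were DMSO for no effect and reference compound for full effect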); conditions: V-ATPase proton transport, at 10 µM, stronger effect = higher value
[12] = test system: anti-desmoglein-3 scFv antibody binding to human DSG3; test: blockers of pathogenic pemphigus antibody–desmoglein-3 binding – biochemical, validation compound set, bead-based, flow cytometry, pilot screen (AID 588368;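 active = binding below the plate cutoff, the plate median minus 3 SD, with a reading above zero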;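 also: signal is the median channel fluorescence of bead-bound GFP antibody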); conditions: Protein G beads, DSG3-Fc, scFv-GFP binding, at 10 µM, stronger effect = lower value
[13] = Nile Red efflux blockade in pump-expressing yeast – validation compound set, multiplex, phenotypic, pilot screen (AID 588506;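 active = efflux inhibition above 0.42, the validation set average plus 4 SD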;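 also: Nile Red retained in cells so higher fluorescence means more efflux inhibition; 0 = negative control wells and 1 = enniatin B 25 µM full block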); conditions: S. cerevisiae pump-expressing triplex, Nile Red efflux flow cytometry; at 10 µM; stronger effect = higher value; the pumps come from Candida albicans
[14] = biological target: ATP-binding cassette sub-family B member 6 (Homo sapiens) (UniProt Q9NP58); test: blockers of ABCB6-driven porphyrin uptake – K562-ABCB6 cells, flow cytometry, validation set, pilot screen (AID 588550;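 active = inhibition above the screen-wide mean plus 3 SD, about 51%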;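 also: 0% = DMSO wells and 100% = benzethonium chloride 70 µM positive control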); conditions: K562-ABCB6 porphyrin accumulation, 1 h, at 10 µM, stronger effect = higher value
Sequence of ATP-binding cassette sub-family B member 6 (Homo sapiens) (Q9NP58 whole entry, looked up): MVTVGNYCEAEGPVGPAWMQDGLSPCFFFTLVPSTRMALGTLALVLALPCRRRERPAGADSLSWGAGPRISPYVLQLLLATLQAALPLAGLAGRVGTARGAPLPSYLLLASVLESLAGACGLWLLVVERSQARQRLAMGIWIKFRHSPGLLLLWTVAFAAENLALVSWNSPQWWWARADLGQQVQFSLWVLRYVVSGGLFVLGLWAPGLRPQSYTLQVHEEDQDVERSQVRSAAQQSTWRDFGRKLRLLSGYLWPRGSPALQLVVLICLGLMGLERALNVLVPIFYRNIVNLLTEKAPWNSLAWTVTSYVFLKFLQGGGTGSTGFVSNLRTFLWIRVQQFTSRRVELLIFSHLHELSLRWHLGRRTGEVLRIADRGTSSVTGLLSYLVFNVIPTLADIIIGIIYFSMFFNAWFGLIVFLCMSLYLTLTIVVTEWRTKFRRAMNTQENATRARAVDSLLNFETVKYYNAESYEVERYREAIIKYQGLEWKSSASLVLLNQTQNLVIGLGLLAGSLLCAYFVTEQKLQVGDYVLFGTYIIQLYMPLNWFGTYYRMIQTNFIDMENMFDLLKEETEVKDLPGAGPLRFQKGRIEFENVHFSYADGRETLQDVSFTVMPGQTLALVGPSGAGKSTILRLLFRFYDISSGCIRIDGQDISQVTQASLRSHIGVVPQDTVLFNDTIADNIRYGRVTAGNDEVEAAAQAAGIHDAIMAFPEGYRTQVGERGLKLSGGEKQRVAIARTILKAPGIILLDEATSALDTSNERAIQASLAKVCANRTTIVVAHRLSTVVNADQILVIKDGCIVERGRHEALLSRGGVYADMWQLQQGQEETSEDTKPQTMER

[15] = AML differentiation inducers, ER-HoxA9 marrow cells – cell-based, GFP/MAC1 double positive, flow cytometry, validation set, primary screen (AID 588685;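 active = differentiation response of at least 50%, scaled between solvent and reference control, from cells with both markers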;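 also: compound exposure lasts four days before antibody staining and flow analysis; 0% = DMSO wells and 100% = 5 µM fulvestrant positive control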); conditions: stronger effect = higher value, normalized: vehicle 0, fulvestrant 100

COc1ccc(CC(=O)c2c(O)cc(O)cc2O)cc1OC
58.4%: double positive events [6]
inactive: percent of DMSO control GFP [1] 103% | GFP response vs DMSO [2] 110% | percent response of DMSO control [3] 98.8% | GFP response vs DMSO [4] 101% | GFP response, % of DMSO [5] 97.5% | vesicle binding response [6] 171% | inhibition [7] 1.62% | superoxide response (% of plate) [8] 102% | aptamer binding inhibition [9] 1% | inhibition [10] 49.5% | response [11] -6.13% | binding (% of control) [12] 100% | efflux inhibition (fraction of control) [13] 0.18 | inhibition [14] 3% | differentiation response [15] 27.2%

C#C[C@]1(O)CC[C@H]2[C@@H]3CCC4=C(CCC(=O)C4)[C@H]3CC[C@@]21C
inactive: percent of DMSO control GFP [1] 97.1% | GFP response vs DMSO [2] 92.8% | percent response of DMSO control [3] 94.9% | GFP response vs DMSO [4] 129% | GFP response, % of DMSO [5] 98.7% | vesicle binding response [6] 188% | inhibition [7] 2.56% | superoxide response (% of plate) [8] 95.1% | aptamer binding inhibition [9] 2% | inhibition [10] 1.1% | response [11] 5.28% | binding (% of control) [12] 102% | efflux inhibition (fraction of control) [13] -0.2 | inhibition [14] 7% | differentiation response [15] -0.2%
55.6%: double positive events [6]

COc1ccccc1C(=O)c1cc2ccc(O)cc2oc1=O
inactive: percent of DMSO control GFP [1] 103% | GFP response vs DMSO [2] 110% | percent response of DMSO control [3] 105% | GFP response vs DMSO [4] 100% | GFP response, % of DMSO [5] 100% | vesicle binding response [6] 147% | inhibition [7] 12.8% | superoxide response (% of plate) [8] 99.2% | aptamer binding inhibition [9] 1% | inhibition [10] -2.87% | response [11] 5.05% | binding (% of control) [12] 104% | efflux inhibition (fraction of control) [13] 0.03 | inhibition [14] -208% | differentiation response [15] -14.7%
57.1%: double positive events [6]

CCOc1cccc(N2C(=O)CC(N(CCc3ccc(OC)c(OC)c3)C(=O)CC)C2=O)c1 (centres undefined)
inactive: percent of DMSO control GFP [1] 101% | GFP response vs DMSO [2] 105% | percent response of DMSO control [3] 104% | GFP response vs DMSO [4] 98.4% | GFP response, % of DMSO [5] 100% | vesicle binding response [6] 184% | inhibition [7] 0% | superoxide response (% of plate) [8] 94% | aptamer binding inhibition [9] 2% | inhibition [10] 27.3% | response [11] -1.88% | binding (% of control) [12] 100% | efflux inhibition (fraction of control) [13] -0.2 | inhibition [14] 5% | differentiation response [15] -18%
59.7%: double positive events [6]

O=[N+]([O-])c1cc(/C=N/n2cnnc2)ccc1N1CCCC1
inactive: percent of DMSO control GFP [1] 100% | GFP response vs DMSO [2] 99.9% | percent response of DMSO control [3] 97.9% | GFP response vs DMSO [4] 95.4% | GFP response, % of DMSO [5] 101% | vesicle binding response [6] 182% | inhibition [7] 10.9% | superoxide response (% of plate) [8] 105% | aptamer binding inhibition [9] 6% | inhibition [10] 5.45% | response [11] -0.97% | binding (% of control) [12] 96.4% | efflux inhibition (fraction of control) [13] -0.43 | inhibition [14] 3% | differentiation response [15] -8.27%
60.8%: double positive events [6]

C/C=C/Cn1c(SC)nc2c1c(=O)[nH]c(=O)n2C
59%: double positive events [6]
active: efflux inhibition (fraction of control) [13] 0.78
inactive: percent of DMSO control GFP [1] 102% | GFP response vs DMSO [2] 101% | percent response of DMSO control [3] 95.9% | GFP response vs DMSO [4] 93.3% | GFP response, % of DMSO [5] 93.4% | vesicle binding response [6] 124% | inhibition [7] 3.49% | superoxide response (% of plate) [8] 97.4% | aptamer binding inhibition [9] 0% | inhibition [10] 34.4% | response [11] 1.09% | binding (% of control) [12] 103% | inhibition [14] 0% | differentiation response [15] -14.7%

COc1ccc2oc(=O)c(-c3nc(C)cs3)cc2c1
54.8%: double positive events [6]
inactive: percent of DMSO control GFP [1] 98% | GFP response vs DMSO [2] 101% | percent response of DMSO control [3] 96.9% | GFP response vs DMSO [4] 106% | GFP response, % of DMSO [5] 88.2% | vesicle binding response [6] 204% | inhibition [7] 9.09% | superoxide response (% of plate) [8] 89.3% | aptamer binding inhibition [9] 6% | inhibition [10] -7.03% | response [11] -3.63% | binding (% of control) [12] 92.6% | efflux inhibition (fraction of control) [13] -0.05 | inhibition [14] 7% | differentiation response [15] -1.82%

CCN(CC)C(=O)c1ccc(O)c(OC)c1
inactive: percent of DMSO control GFP [1] 94.2% | GFP response vs DMSO [2] 102% | percent response of DMSO control [3] 98.8% | GFP response vs DMSO [4] 102% | GFP response, % of DMSO [5] 102% | vesicle binding response [6] 118% | inhibition [7] 25.9% | superoxide response (% of plate) [8] 89% | aptamer binding inhibition [9] 0% | inhibition [10] -2.62% | response [11] 0.77% | binding (% of control) [12] 101% | efflux inhibition (fraction of control) [13] 0.29 | inhibition [14] 15% | differentiation response [15] -9.89%
53.9%: double positive events [6]

CCOC(=O)c1cnc2ccccc2c1NCCO
inactive: percent of DMSO control GFP [1] 108% | GFP response vs DMSO [2] 99.9% | percent response of DMSO control [3] 109% | GFP response vs DMSO [4] 102% | GFP response, % of DMSO [5] 103% | vesicle binding response [6] 186% | inhibition [7] 1.62% | superoxide response (% of plate) [8] 98.1% | aptamer binding inhibition [9] 0% | inhibition [10] -2.19% | response [11] 5.12% | binding (% of control) [12] 99.8% | efflux inhibition (fraction of control) [13] -0.12 | inhibition [14] 7% | differentiation response [15] -18%
61.1%: double positive events [6]
